MITF primary = blocks human microphthalmia-associated transcription factor | O75030 | AlphaScreen MITF homodimerization, bead proximity signal | inhibition, % at 2.6 µM | 650,000 compounds, 0.91% hits | AID 1259374; in the data active = inhibition above about 50%;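 also: 0% = vehicle wells with protein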
Target sequence (O75030 whole entry, looked up): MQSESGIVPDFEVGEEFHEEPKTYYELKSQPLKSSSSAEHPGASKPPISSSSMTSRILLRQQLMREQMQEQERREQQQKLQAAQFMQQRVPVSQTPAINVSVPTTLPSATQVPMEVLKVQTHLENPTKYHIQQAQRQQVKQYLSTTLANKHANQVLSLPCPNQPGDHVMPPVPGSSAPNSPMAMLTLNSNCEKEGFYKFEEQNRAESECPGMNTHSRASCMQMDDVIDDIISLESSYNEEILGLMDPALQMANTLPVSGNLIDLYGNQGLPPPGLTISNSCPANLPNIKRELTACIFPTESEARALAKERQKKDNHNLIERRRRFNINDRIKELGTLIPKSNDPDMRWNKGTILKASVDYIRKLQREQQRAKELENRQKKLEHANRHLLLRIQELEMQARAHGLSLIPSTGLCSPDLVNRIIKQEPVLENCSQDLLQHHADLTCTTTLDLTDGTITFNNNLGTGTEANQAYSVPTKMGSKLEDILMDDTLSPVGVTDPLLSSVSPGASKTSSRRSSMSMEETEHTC
GPR151 ag = activates the human receptor GPR151; Q8TDV0; PathHunter beta-arrestin GPR151 cells, luminescence; AID 1508602; 650,000 compounds, 1% hits; activation, % at 11.2 µM; in the data active = activation above about 4.9%;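 also: 0% = median of compound wells and 100% = cells with positive control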
TEAD-YAP block = TEAD-YAP interaction inhibition; HEK-TIYL cells, TEAD-Gal4/YAP UAS-luciferase luminescence; AID 1259422; inhibition, % at 9.12 µM; 640,000 compounds, 1.4% hits; in the data active = inhibition above about 32%;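 also: 0% = median of test compound wells and 100% = reference inhibitor wells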
FBW7 activator = activators of human E3 ligase FBW7; 650,000 compounds, 0.13% hits; normalized activity (activation), % at 26.1 µM; Q969H0; AlphaScreen FBW7–phospho-cyclin E peptide binding, activator screen; in the data active = normalized activity above about 1.9%;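 also: purified mutant Fbw7 with reduced substrate affinity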
Numbers without * were called inactive; i = inactive; ! = not confirmed by another sample. Compounds with a hit are over-represented: about 3.4% of the library has one in this group of screens.

SMILES	MITF primary	GPR151 ag	TEAD-YAP block	FBW7 activator
Fc1ccc(-c2cc3c(nn2)Nc2ccccc2N3)cc1	5	-5	86*	0
COc1ccc(-n2nc(C(=O)NCC(=O)NCCCN3CCC(C)CC3)c3ccccc3c2=O)cc1OC	-1	-1	-3	0
COc1ccccc1NC1=C/C(=N/S(=O)(=O)c2ccccc2)c2ccccc2C1=O	71*	-1	48*	-1
Cc1ccc(C)n1-c1ccc(Cl)cc1O	0	0	5	0
Cc1cc(F)c(F)cc1C(=O)NC1CC1	8	0	12	1
COc1cc(C2C=C(c3cccc(NC(C)=O)c3)Nc3ncnn32)cc(OC)c1OC (stereo not drawn)	1	1	52*	0
Oc1ccc2nc(-c3ccccc3)[nH]c2c1	2	-4	-9	0
Cc1ccc(-c2nn(-c3ccccc3)cc2C2CC(c3ccc(F)cc3)=NN2c2ccccc2)o1 (stereo not drawn)	3	2	-13	0
Oc1cccc(C(Nc2nccs2)c2ccc3cccnc3c2O)c1 (stereo not drawn)	69*	0	73*	-1
COc1ccc(CCNC(=O)c2c[nH]c3ccc(S(=O)(=O)N4CCc5ccccc54)cc3c2=O)cc1OC	17	0	35*	0
Cc1csc(-c2cnc3ccc(NCc4ccccn4)nn23)c1	12	1	40*	0
CCCCCOC(=O)C1=C(C)NC(=O)NC1c1ccc(Br)s1 (stereo not drawn)	-7	0	7	0
CC(C)N(CCNc1nc(NC2CCC(O)CC2)nc2c1ncn2Cc1ccc(C(F)(F)F)cc1)C(C)C (stereo not drawn)	-10	-1	6	0
COc1cc(S(=O)(=O)N2CCN(C(=O)c3ccco3)CC2)ccc1Cl	6	0	-1	0
Cc1cc(C)nc(/N=C(/NC(=O)c2ccc(F)cc2)Nc2ccccc2)n1	14	-1	-3	0
CCn1c(SCc2cccnc2)nnc1-c1cc2ccccc2cc1O	-2	0	44*	0
Cc1cc(=O)[nH]c(N/N=C/c2cc(C)c(/C=N/Nc3nc(C)cc(=O)[nH]3)cc2C)n1	2	0	-2	0
Cc1ccccc1C(OCCN(C)C)c1ccccc1 (stereo not drawn)	-14	-2	6	1.9*!
CC(=O)N1CCc2ccc(NS(=O)(=O)c3ccc(C(C)(C)C)cc3)cc21	7	2	32*	0
CCC1=C[C@@H]2CN(C1)Cc1c([nH]c3ccccc13)[C@@](C(=O)OC)(c1cc3c(cc1OC)N(C)[C@H]1[C@@](O)(C(=O)OC)[C@H](OC(C)=O)[C@]4(CC)C=CCN5CC[C@]31[C@@H]54)C2	19	-1	65*	0
COc1ccc(COC(=O)C2=C(C)NC(=O)NC2c2ccc(C)cc2)cc1 (stereo not drawn)	-8	-1	22	0
CC(C)NCC(O)CNC(C)C1COc2ccccc2O1 (stereo not drawn)	-3	3	-1	0
CNC(=O)c1ccccc1Nc1cc(Nc2ccc3c(c2)OCO3)ncc1C(F)(F)F	-7	0	41*	0
CCOc1ccc2ccccc2c1C(=O)NCc1cccs1	9	-1	2	1
COC(=O)C1=C(C)N(C)C(C)=C(C(=O)OC)C1c1ccc(C(F)(F)F)cc1	15	-1	-3	1
SMILES	MITF primary	GPR151 ag	TEAD-YAP block	FBW7 activator
O=C(N/N=C/c1sc2ccccc2c1O)c1ccc(O)cc1O	37	3	47*	-1
Cc1ccccc1N1CCN(C(=O)C2CCCCC2)CC1	14	3	7	0
COCCNc1nc(-c2cc(OC)c(OC)c(OC)c2)nc2ccccc12	21	-1	32*	0
Cc1ccc(Cl)cc1N(CC(=O)NN=C1CCCC1)S(=O)(=O)c1ccccc1	-1	0	-10	0
Cc1cc(C)cc(C(=O)OCC(=O)N2CCCC2)c1	3	0	-9	0
COc1ccc(/C=C2/SC(=N)N(c3cc(C)ccc3C)C2=O)cc1	8	2	38*	0
COc1ccccc1NC1=C(Cl)C(=O)N(c2ccc(C)cc2)C1=O	10	2	-5	0
COCCN1Cc2cc3c(C)cc(C)cc3nc2OC(C)C1=O (stereo not drawn)	11	1	-10	0
Cc1cc(/C=c2\sc3nc4ccccc4n3c2=O)c(C)n1-c1ccc(F)cc1	-12	-1	32*	0
O=C(Nc1nc([N+](=O)[O-])cs1)c1ccc(Cl)cc1Cl	7	-9	88*	0
CC(=O)Nc1c2c(nn1-c1nc3ccccc3s1)CCC2	10	0	-10	1
Cc1cccc(-n2c(SCC(N)=O)nnc2-c2ccco2)c1	1	0	1	0
c1ccc(-n2cnc3c(Nc4ccc5c(c4)OCO5)nc(Nc4ccc(-n5ccnc5)cc4)nc32)cc1	18	1	43*	0
O=C(CN1CCCC1)Nc1ccc(-c2nc3cc(NC(=O)CN4CCCC4)ccc3o2)cc1	-3	0	36*	0
O=C(Cn1cc(/C=C2/NC(=O)N(c3ccccc3)C2=O)c2ccccc21)Nc1ccccc1	i	1	6	0
CC1=C(C(=O)Nc2ccccn2)C(c2ccccc2)n2nnnc2N1 (stereo not drawn)	-8	-1	-71	0
O=C1C2C3c4ccccc4C(C(=O)O)(c4ccccc43)C2C(=O)N1c1cccc([N+](=O)[O-])c1 (stereo not drawn)	13	-1	-5	1
CCOc1cc(C2C3=C(CC(C)(C)CC3=O)N(Cc3ccccc3)C3=C2C(=O)CC(C)(C)C3)cc(Br)c1OC	14	-1	-3	0
COc1cccc(C(=O)/C=C/Nc2cc(OC)ccc2OC)c1	9	1	-42	0
COc1ccc2oc(C(Cl)(Cl)Cl)cc(=O)c2c1	20	-1	50*	0
O=C(NCc1ccco1)/C(=C/c1ccc(Cl)cc1)NC(=O)c1ccccc1	3	0	5	0
O=CNC(c1ccc(Cl)cc1)c1ccc(Cl)cc1	8	0	12	0
CCOc1cc(C(=O)Nc2sccc2C(=O)N2CCOCC2)cc(OCC)c1OCC	3	1	20	1
COCCCn1c(=O)[nH]c2ncc(-c3cnc(OC)nc3)nc21	15	-1	-3	2.2*
Cc1cc(C(F)(F)F)nc(SCc2ccc(C(=O)NNC(=O)c3ccccc3C)o2)n1	0	-1	38*	0
SMILES	MITF primary	GPR151 ag	TEAD-YAP block	FBW7 activator
CC(C)N(CCNc1nc(Nc2ccnn2C)nc2c1ncn2-c1ccsc1)C(C)C	3	3	35*	0
C=CCc1c(C)nc(-c2ccccc2)nc1Nc1ccc(C)cc1	3	1	2	0
CCOC(=O)N/N=C/c1c2ccccc2cc2ccccc12	-10	2	4	0
Cc1ccc(C)c(NC(=O)Nc2ccc(Nc3nc(C)cc(N4CCOCC4)n3)cc2)c1	10	-1	-19	0
CC1CCN(Cc2nnnn2CCCC(=O)NCCCc2cccnc2)CC1	2	-1	7	0
CCc1ccc2nc(SCC(=O)OC)c(C#N)cc2c1	5	1	-61	0
C/C(=C\C(=O)O)C(=O)Nc1ccc(N2CCOCC2)cc1	53*	-1	1	0
O=C(Nc1cc(Cl)cc(Cl)c1)c1ccccn1	0	0	-7	0
CCOC(=O)C1=C(C)NC(SC)=C(C#N)C1c1ccccc1 (stereo not drawn)	5	-1	47*	0
O=C(Cn1nnc(-c2ccc(-n3cnnn3)cc2)n1)Nc1cccc(F)c1	-8	0	-2	1
NNC(=O)c1c(N)n(-c2ccc3ccccc3c2)c2nc3ccccc3nc12	-3	0	47*	1
Oc1ccc(/C=N/Nc2ccc(Cl)nn2)c(O)c1	55*	-4	9	0

Screening results as filed in PubChem BioAssay.
